# From publication PMC6792352, “Limited Chemical Structural Diversity Found to Modulate Thyroid Hormone Receptor in the Tox21 Chemical Library” (Environmental Health Perspectives, 2019)
# System: thyroid hormone receptor (endogenous TRα and TRβ)
# Set-up: species or system GH3-TRE-Luc (rat pituitary); GH3-TRE-Luc luciferase reporter, antagonist mode against 1 nM T3, loss of signal, qHTS
# Settings: read-out: Average AC50 (uM) GH3-TRE-Antag, antagonist mode, 1 nM T3, no GH3 cytotoxicity hit, Average AC50 (uM) GH3-TRE-Antag, 24 h
row,SMILES,AC50
1,CCCCCCn1cc[n+](C)c1 [1-Hexyl-3-methylimidazolium hexafluorophosphate],53.8 µM
2,CCCCCCn1cc[n+](C)c1 [1-Hexyl-3-methylimidazolium trifluoromethanesulfonate],52.5 µM
3,Nc1c2c(nc3ccccc13)CCCC2 [Tacrine],41.7 µM
